PubChem BioAssay AID1851 (National Center for Advancing Translational Sciences (NCATS), 2009)
“And” between values parts separate entries of the source, which are not always exact repeats. Equal entries are not always repeated. Among all 16,000 compounds or so, about 2,600 (16%) were called active. Not shown: some 20% with an inconclusive outcome. The list is a sample of the results. Values without a mark were called inactive. The call rests on the fitted dose curve; in most records, active means well fitted curve in the direction sought with a large enough effect; inconclusive means small, poorly fitted or top-dose-only effect, or effect the other way; inactive means no such curve, though single readings can be large or run the other way.

Each molecule was assayed against Cytochrome P450 2D6 (Homo sapiens) (UniProt P10635) (assay: Cytochrome panel assay with activity outcomes). Settings: recombinant CYP, pro-luciferin dealkylation, luminescence, p450-cyp2d6; series mostly up to 57.1 µM.
On the % scale 0 is the no-effect control and ±100 the full control effect.

Sequence of Cytochrome P450 2D6 (Homo sapiens) (P10635 whole entry, looked up): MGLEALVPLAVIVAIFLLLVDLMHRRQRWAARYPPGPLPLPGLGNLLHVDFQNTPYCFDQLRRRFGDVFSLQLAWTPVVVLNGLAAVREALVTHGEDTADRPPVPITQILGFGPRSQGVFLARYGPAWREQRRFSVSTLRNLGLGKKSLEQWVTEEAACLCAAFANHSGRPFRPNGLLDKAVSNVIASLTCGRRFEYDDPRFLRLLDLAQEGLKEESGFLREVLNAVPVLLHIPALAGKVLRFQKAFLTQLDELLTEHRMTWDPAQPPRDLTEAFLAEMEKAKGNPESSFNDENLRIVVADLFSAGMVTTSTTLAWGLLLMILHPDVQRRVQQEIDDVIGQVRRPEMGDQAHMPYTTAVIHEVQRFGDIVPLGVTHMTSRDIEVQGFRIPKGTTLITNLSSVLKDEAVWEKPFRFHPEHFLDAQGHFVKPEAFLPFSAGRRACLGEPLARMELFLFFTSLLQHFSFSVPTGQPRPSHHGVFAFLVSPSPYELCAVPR

SMILES	AC50	activity, negative = inhibition
Cc1ccc(S(=O)(=O)c2c(C)nn(C(C)(C)C)c2OC(=O)c2cccs2)cc1	inactive	
Cc1ccc(C(=O)c2ccc(CC(=O)O)n2C)cc1	inactive	
CCOC(=O)c1c(NC(=O)CCc2ccc(CC)o2)sc(C)c1C	inactive	
NS(=O)(=O)c1cc2c(cc1Cl)N[C@@H](C(Cl)Cl)NS2(=O)=O	inactive	
O=C(O)c1c2ccccc2cc2ccccc12	inactive	
CCCCC(C=O)NC(=O)C(CC(C)C)NC(=O)OCc1ccccc1 (stereo unspecified)	inactive	
CCn1c(SCC(=O)NC2CCCc3ccccc32)nnc1-c1cccs1 (stereo unspecified)	inactive	
COc1cc(CNCCc2c[nH]c3ccccc23)ccc1OCc1ccccc1F	3.98 µM (active)	
Cc1noc(C)c1-c1nccc(N2CCOCC2)n1	inactive	
Clc1ccc(CSc2ncnc3c2ncn3[C@@H]2CCCCO2)cc1		-9.38% [at 11.4 µM]
O=[N+]([O-])c1ccc(Cl)c(-c2ccc(/C=N/c3c(-c4ccco4)nc4ccccn34)o2)c1	inactive	
CNc1ccnc(-c2ccccc2C)n1	inactive	
COc1cc2c(c(O)c1OC)C(=O)C(OC)CCC2 (stereo unspecified)	inactive	
O=S(=O)(C=C(c1ccccc1)c1ccccc1)c1ccccc1	inactive	
CC(C)Cn1c(-c2ccc(Cl)cc2)cnc1SCC(=O)N1CCOCC1	inactive	
O=C(Nc1ccccc1)N1CCC2(CC1)CCN(C(=O)c1cnccn1)CC2	inactive	
CCCCNS(=O)(=O)c1ccc(OC)c(Cl)c1Cl	inactive	
CC(C)NC(=O)c1ccccc1NC(=O)/C=C/c1ccc([N+](=O)[O-])cc1	inactive	
O=C(NCc1cccnc1)C1COc2ccccc2O1 (stereo unspecified)	inactive	
S=C(Nc1ccc2cn[nH]c2c1)Nc1ccc2cn[nH]c2c1	2 µM (active)	
O=C(NN1C(=O)c2ccccc2C1=O)C1CCCCC1	inactive	
COc1ccc(S(=O)(=O)N(C)CC(=O)NCc2ccco2)cc1	inactive	
CN(Cc1ccco1)c1ncnc2ccc(-c3ccccc3Cl)cc12	7.94 µM (active)	
O=C1c2ccccc2C(=O)N1CC1c2ccccc2CCN1S(=O)(=O)c1ccccc1 (stereo unspecified)	inactive	
NC(N)=N/N=C(/c1ccccc1)c1ccc(O)cc1O	1.26 µM (active)	
CCN1C(=O)[C@H]2[C@H]3[C@H](O)[C@H](O)C/C(=N/O[C@@H]4O[C@H](COC(C)=O)[C@@H](OC(C)=O)[C@H](OC(C)=O)[C@H]4OC(C)=O)[C@@H]3CC[C@@H]2C1=O	3.98 µM (active)	

SMILES	AC50	activity, negative = inhibition
Cc1cccc(NC(=O)c2cc(=O)c3ccccc3o2)n1	inactive	
Cc1cccc(NC(=S)NC(=O)c2cccs2)n1	inactive	
Cc1c(OCC(F)(F)F)ccnc1CSc1nc2ccccc2[nH]1	0.398 µM (active)	
Cc1ccc(CN2CC34C=CC(O3)C(C(=O)NCc3ccco3)C4C2=O)cc1 (stereo unspecified)	inactive	
CCCCOC(=S)NC(=O)c1sc2ccccc2c1Cl	inactive	
C[C@H](N=C(NC#N)Nc1ccncc1)C(C)(C)C	inactive	
CCNc1ncc2ncc(=O)n(Cc3ccc(F)cc3)c2n1	inactive	
CCSc1ncnc2c1sc1nc(-c3ccco3)c3c(c12)CC(C)(C)OC3	inactive	
Cc1ccc(C(=O)C(OC(=O)CN2C(=O)c3ccccc3C2=O)c2ccccc2)cc1 (stereo unspecified)	inactive	
O=c1c(-c2cccs2)nc2cncnc2n1C1CC1	inactive	
CCc1ccc(NC(=O)C2CCN(S(=O)(=O)c3c(C)[nH]c(=O)[nH]c3=O)CC2)cc1	inactive	
Cn1c(=O)cc(OCCCC(=O)N2CCN(c3ccccc3)CC2)c2ccccc21	inactive	
CC(=O)N[C@H](Cc1ccc(O)cc1)C(=O)O		-3.43% [at 11.4 µM]
C1COC(NC(C2CC2)C2CC2)=N1	0.398 µM (active)	
CCOC(=O)c1ccc(NC(=O)CC2NCCNC2=O)cc1 (stereo unspecified)	inactive	
CN(C)c1ncc2nc(-c3ccc(F)cc3)c(=O)n(Cc3ccc(F)cc3)c2n1	inactive	
CCCOC(=O)c1c(NC(=O)/C=C/c2cnn(C)c2C)sc(C(=O)OCC)c1C	inactive	
CC(C)CN1CC[C@@]2(CCCN(C(=O)c3csnn3)C2)C1	0.501 µM (active)	
Cc1ccc2nc(N/N=C\c3cccc(C)n3)cc(C)c2c1	3.16 µM (active)	
COc1ccc(OC)c(NC(=O)C(CC(=O)O)NCc2ccco2)c1 (stereo unspecified)	inactive	
COCCn1c(=O)c(-c2cc(F)cc(F)c2)nc2cnc(OC)nc21	inactive	
CC(=NCCN1CCN(C(=S)Nc2ccccc2)CC1)C1=C(O)CC(C)(C)CC1=O	inactive	
CCN1CCN(C(=O)N[C@H](C(=O)N[C@@H]2C(=O)N3[C@@H]2SC(C)(C)[C@@H]3C(=O)O)c2ccccc2)C(=O)C1=O	inactive	
O=c1c(-c2cccs2)nc2cnc(Oc3cccc(Cl)c3)nc2n1C[C@H]1CCCO1	inactive	
c1ccc(-c2nc(-c3cccs3)[nH]c2-c2ccccc2)cc1	inactive	
CCn1c2ccccc2c2cc(/C=N/n3cn[nH]c3=S)ccc21	inactive	

SMILES	AC50	activity, negative = inhibition
OC[C@H]1NC[C@H](O)[C@@H](O)[C@H]1O	inactive	
O=C(c1cccc(F)c1)N1CCC2(CCCN(c3cccc(-c4ccccc4)c3)C2)CC1	inactive	
O=C(CCN1CCCCC1)c1csc2ccccc12	1 µM (active)	
Cc1ccc(NC(=S)NC(=O)c2c(-c3ccccc3Cl)noc2C)cc1	inactive	
COc1ccc(N2CCN(Cc3nc4c(c(=O)[nH]c(=O)n4C)n3CCCc3ccccc3)CC2)cc1	inactive	
O=C(c1cnccn1)N1CCC2(CCCN(c3ccccc3)C2)CC1	inactive	
COc1ccccc1CN1CCCC2(CCN(C(=O)c3ccncc3)CC2)C1	3.16 µM (active)	
C#CCCCO/N=C1/C[C@@H](O)[C@@H](O)[C@@H]2[C@H]3C(=O)N(c4ccc(F)cc4F)C(=O)[C@@H]3CC[C@@H]12		8.28% [at 11.4 µM]
Cc1ccc(CS(=O)(=O)Cc2ccc(C(=O)NCC3CCCO3)o2)cc1 (stereo unspecified)	inactive	
N[C@H](C(=O)O)c1ccc(C(=O)O)cc1	inactive	
CCN(CC)c1ccc(NC(=O)c2cccc(F)c2)c(C)c1	inactive	
CC[C@@H](c1ccccc1)n1c(=O)n2n(c1=O)[C@H]1[C@H](O)[C@H]3O[C@@H]3/C(=N/OC/C=C(\C)CCC=C(C)C)[C@@H]1CC2		3.1% [at 11.4 µM]
Cc1ccc(-c2ccc(/C=N\NC(=O)c3cc4c(ccc5ccccc54)o3)o2)cc1[N+](=O)[O-]	inactive	
Cc1c(Br)cc(C(=O)NC2CCCCC2)c(C)c1C	inactive	
CN(C)c1ncc2nc(-c3ccc(Cl)cc3)c(=O)n(C)c2n1	inactive	
COCn1c2ccccc2c2nnc(C(C)=O)nc21		-15.8% [at 11.4 µM] and -6.91% [at 11.4 µM]
O=C(NNC(=S)NCc1ccco1)c1ccc(Cl)s1	inactive	
CCCCN1C(=O)C(NC(=O)c2cccnc2)(C(F)(F)F)C2=C1CC(C)(C)CC2=O (stereo unspecified)	inactive	
CN(C)c1ccc(-c2nc(N3CCNCC3)c3ccccc3n2)cc1	12.6 µM (active)	
CCOC(=O)C1=C(CSc2nc(-c3ccccc3)ccc2C#N)OC(N)=C(C#N)C1c1ccc(OC)cc1 (stereo unspecified)	inactive	
CC[N+](C)(CC)CCC[n+]1c(-c2ccccc2)c2cc(N)ccc2c2ccc(N)cc21	6.31 µM (active)	
COc1ccc(CNC(=O)CN(CC2CCCO2)C(=O)CNS(=O)(=O)c2ccccc2)cc1 (stereo unspecified)	inactive	
O=c1ccn(-c2cccc(C(F)(F)F)c2)nc1-c1ccn(-c2ccccc2F)n1	inactive	
CC(C)CC(C(=O)NCC1CCCO1)N(C(=O)Cn1nnc(-c2ccc(F)cc2)n1)c1ccccc1F (stereo unspecified)	20 µM (active)	
Cc1ccc(SCc2ccc(C(=O)NCc3ccncc3)cc2)cc1	0.0447 µM (active)	
Cc1ccc(Cn2cccc(NC(=O)NC3CCCCC3)c2=O)cc1	inactive	

SMILES	AC50	activity, negative = inhibition
O=[N+]([O-])c1ccc(N/N=C\c2cccn2-c2ccccc2)nc1	4.47 µM (active)	
CNC[C@H](O)[C@H](O)[C@H](O)[C@H](O)CO	inactive	
CC(=O)N1CCC2(CC1)CCN(C(c1ccccc1)c1ccccc1)CC2	7.94 µM (active)	
c1ccc2c(N3CCOCC3)nc(-c3ccoc3)nc2c1	inactive	
Cc1ccccc1C(=O)NNC(=O)c1ccoc1C	inactive	
Cc1ccc(Sc2c([N+](=O)[O-])ncn2C)cc1	inactive	
CCC(=O)[C@@]1(C)[C@H](C)C[C@@H]2[C@@H]3CCC4=CC(=O)C=C[C@@]4(C)[C@H]3[C@H](O)C[C@]21C	inactive	
COc1ccc(CCNC(=O)CCN2C(=O)C(C)Oc3ccc(C)cc32)cc1OC (stereo unspecified)	inactive	
Cc1c(Cl)cccc1NC(=O)CN1CCC(C(O)(c2ccccc2)c2ccccc2)CC1	0.224 µM (active)	
Cc1ccc(C2C(=O)N(C3CCCC3)CC(=O)N2CC2COc3ccccc3O2)cc1 (stereo unspecified)	inactive	
C[C@@H]1c2ccccc2CN1CC1=NCCN1	inactive	
COc1cccc(C=NC=Nc2cccc(OC)c2)c1	inactive	
CCN1CCN(c2nc(C)c3c(n2)CCCC3=O)CC1	inactive	
CCCCC1CC(/C(C)=N/NC(N)=O)OC1=O (stereo unspecified)	inactive	
C[C@@H]1O[C@@H](n2cc(F)c(=O)[nH]c2=O)[C@H](O)[C@@H]1O	inactive	
O=c1cnc2cnc(N3CCNCC3)nc2n1Cc1ccc(F)cc1	inactive	
O=C(O)[C@@H](O)c1ccc(F)cc1		4.43% [at 11.4 µM]
COc1cccc(Nc2ncc(C(=O)O)c3ccccc23)c1	inactive	
COc1ccc(NC(=S)Nc2ccccc2)cc1		-11.8% [at 11.4 µM]
Nc1ncnc2c1ncn2CCCCC(=O)O		-3.98% [at 11.4 µM]
CCCc1cc(=O)oc2cc(OCc3nn[nH]n3)ccc12	inactive	
Cn1cccc1C(=O)C(=O)Nc1cccc(Cl)c1Cl	inactive	
CN(Cc1ccccc1)C(=O)CC(c1ccccc1)c1cc(Cl)ccc1O (stereo unspecified)	8.91 µM (active)	
